Screening data from PubChem.
Sampled rows, rich in hits. Any-hit rate of the full collection: about 17%.
HT1080-NT tox: kills 2HG-producing HT-1080-NT fibrosarcoma cells; HT-1080-NT fibrosarcoma viability, CellTiter-Glo ATP luminescence, 48 h; Potency, µM (doses to about 46.1 µM), inactives show at the top dose activity, negative = less viability, hits mostly cytotoxic; 360,000 tested, 1.6% active; AID 686970;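 further: NT is the 2HG producing partner of a matched IDH1 knockdown line; 0% = DMSO-treated cells and -100% = media-only wells without cells; nearly all actives have a fitted effect of over 55% in size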
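Compounds were tested in concentration-response format on HT-1080-NT cells for 48 hours at 37 degrees C. Cell viability came from CellTiter-Glo luminescence; curves were classified by r2, response magnitude and activity.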
TDP1 cell noCPT: qHTS for Inhibitors of human tyrosyl-DNA phosphodiesterase 1 (TDP1): qHTS in cells in absence of CPT | Potency, µM (series often up to 46.2 µM), for the others: top-dose activity change, negative = growth inhibition, actives largely listed as inhibitors | DT40 Tdp1-/- hTDP1 cells, no CPT, ATP luminescence, 48 h | 420,000 tested, 15% active; further: on the % scale 0 is the no-effect control and ±100 the full control effect; nearly all actives have a fitted effect of over 55% in size
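Camptothecin absent (DMSO only). Human TDP1-complemented DT40 knockout cells, 400 cells/well, 37 °C for minimum 48 hr; ATP measured via CellTiter-Glo, 30 min dark incubation, luminescence.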
HT1080 IDH1KD tx: toxicity to HT-1080 IDH1 knockdown cells (counter line) | HT-1080 IDH1 knockdown viability, ATP luminescence, 48 h | Potency, µM (titrated, usually from 46.1 µM), for the others: at the highest dose activity, negative = toxicity, usual class: cytotoxic | 360,000 tested, 2% active;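 further: 0% = DMSO wells and -100% = cell-free medium wells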
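Luminescent ATP read-out (CellTiter-Glo, 10 min at room temperature) after 48 h compound exposure at 37 °C gave viability of IDH1-knockdown HT-1080 cells. Activity was normalised to DMSO and cell-free wells, then fitted as concentration-response curves.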
HepG2 tox: kills HepG2 cells in TGF-b inhibitor counter-screen | 410,000 tested, 0.76% active | Potency, µM (top dose mostly 46.1 µM), for the others: at the highest dose activity change, negative = cytotoxicity, usual class: cytotoxic | HepG2 CAGA-GFP viability, ATP luminescence, 18 h
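CellTiter-Glo luminescence gave cytotoxicity after 18 hours at 37 degrees C. The cells were HepG2 CAGA-GFP in 1% FBS DMEM, stimulated with 500 pg/mL TGF-beta after compound addition. %Activity was normalised to no-cell wells (complete cell-killing) and DMSO (no toxicity), and curves were fitted and classified.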
TGFb inhibitor: blocks TGF-b signaling. HepG2 CAGA-GFP TGF-b/SMAD3 reporter, GFP fluorescence, 18 h; TGF-beta stimulated, 500 pg/mL final. Potency, µM (top dose mostly 46.1 µM), inactives show at the highest dose activity, negative = inhibition, hits mostly inhibitors. 410,000 tested, 1.2% active. AID 588855; further: on the % scale 0 is the no-effect control and ±100 the full control effect; nearly all actives have a fitted effect of over 65% in size
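First, reporter cells (HEPG2 CAGA-GFP) rested 2 h at 37 degrees C. Next, compounds were pinned in and TGF-beta added to 500 pg/mL final. After 18 h, GFP was imaged per cell and summed per well.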
DT40 TDP1 CPT: growth inhibition of DT40 Tdp1-/-;hTDP1 cells with camptothecin (screen for TDP1 inhibitors) | chicken DT40 Tdp1-/-;hTDP1 cells + 20 nM CPT, ATP luminescence, 48 h | Potency, µM (doses to about 46.2 µM), for inactives: at the highest dose activity change, negative = growth inhibition, usual class: inhibitors | 420,000 tested, 12% active | AID 686979; further: on the % scale 0 is the no-effect control and ±100 the full control effect; nearly all actives have a fitted effect of over 55% in size
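Cell growth measured by CellTiter-Glo luminescence after a minimum 48 h, 37 C compound exposure with 20 nM CPT in Tdp1-knockout DT40 cells stably expressing hTDP1, seeded 400/well; qHTS titration format.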
Active calls of the source: *. The call rests on the fitted dose curve; in most records, active means well fitted curve in the direction sought with a large enough effect; inconclusive means small, poorly fitted or top-dose-only effect, or another doubt; inactive means no such curve, though single readings can be large; an effect the other way counts as inactive or inconclusive. Potency means the concentration at half of the fitted maximal effect.

What do the screens show for `COc1ccc(C)cc1NC(=O)CSc1ccc(-c2ccco2)nn1`?
HT1080-NT tox: 0%; TDP1 cell noCPT: inconclusive; HT1080 IDH1KD tx: -1%; HepG2 tox: -16%; TGFb inhibitor: -20%; DT40 TDP1 CPT: inconclusive

What do the screens show for `COCCNS(=O)(=O)c1ccc(Cl)c(C(=O)NC2CCN(Cc3ccccc3)CC2)c1`?
HT1080-NT tox: 8%; TDP1 cell noCPT: -28%; HT1080 IDH1KD tx: 1%; HepG2 tox: -2%; TGFb inhibitor: 11%; DT40 TDP1 CPT: -9%

What do the screens show for `Cc1c(OC(C)C(=O)NCC(O)c2ccccc2)ccc2c3c(c(=O)oc12)CCCC3` (stereo not drawn)?
HT1080-NT tox: -14%; TDP1 cell noCPT: inconclusive; HT1080 IDH1KD tx: -6%; HepG2 tox: 0.11µM*; TGFb inhibitor: -10%; DT40 TDP1 CPT: 23µM*

How did CCN(c1ccc2c(c1)OCO2)S(=O)(=O)c1cc2c(cc1Br)CCN2C(=O)C1CC1 do in these assays?
HT1080-NT tox: -3%; TDP1 cell noCPT: 21µM*; HT1080 IDH1KD tx: 9%; HepG2 tox: 3%; TGFb inhibitor: 9%; DT40 TDP1 CPT: 16µM*

How did O=C(NCC1CCC2(CCN(Cc3cccn3-c3ccc(Cl)cn3)CC2)O1)c1ccccc1 (stereo not drawn) do in these assays?
TDP1 cell noCPT: -7%; DT40 TDP1 CPT: 0%

How did COc1ccc(CN2CC(C(=O)NCCCN3CCCC(C)C3)CC2=O)cc1 (stereo not drawn) do in these assays?
HT1080-NT tox: 5%; TDP1 cell noCPT: 18%; HT1080 IDH1KD tx: 11%; HepG2 tox: -15%; TGFb inhibitor: 4%; DT40 TDP1 CPT: 10%

Results for COc1ccc(S(=O)(=O)N2CCC(C(=O)Nc3cccc(C(C)=O)c3)CC2)cc1C ?
HT1080-NT tox: 2%; TDP1 cell noCPT: inconclusive; HT1080 IDH1KD tx: inconclusive; HepG2 tox: -33%; TGFb inhibitor: -3%; DT40 TDP1 CPT: 11µM*

Results for COc1cccc(-c2nc3c(C#N)c[nH]n3c2NC2CCCCC2)c1 ?
TDP1 cell noCPT: inconclusive; HepG2 tox: -1%; TGFb inhibitor: -14%; DT40 TDP1 CPT: inconclusive

What do the screens show for `O=C(COC(=O)COc1ccc(Cl)cc1Cl)NC1CCCC1`?
HT1080-NT tox: -1%; TDP1 cell noCPT: -13%; HT1080 IDH1KD tx: -5%; HepG2 tox: 0%; TGFb inhibitor: 2%; DT40 TDP1 CPT: -3%

What do the screens show for `CCOC(=O)N1CCC(NC(=O)c2cccc3c2C(=O)N(c2ccc(OC)cc2)C3)CC1`?
HT1080-NT tox: -1%; TDP1 cell noCPT: inconclusive; HT1080 IDH1KD tx: -7%; HepG2 tox: -15%; TGFb inhibitor: -26%; DT40 TDP1 CPT: 15µM*

What do the screens show for `COc1ccccc1CNC(=O)c1ccc2c(c1)nc(C)n2-c1ccccc1OC`?
TDP1 cell noCPT: inconclusive; HepG2 tox: -5%; TGFb inhibitor: 3%; DT40 TDP1 CPT: inconclusive

How did Cc1ccc(-n2c(=O)c3c(c4cc(C)ccc4n3C)n(CC(=O)N3CCCC3)c2=O)cc1 do in these assays?
TDP1 cell noCPT: inconclusive; HepG2 tox: -12%; TGFb inhibitor: -32%; DT40 TDP1 CPT: -16%

Results for Cc1ccc(OCC(=O)Nc2ccc(C(=O)OCc3cc(=O)n4c(C)csc4n3)cc2)cc1 ?
TDP1 cell noCPT: inconclusive; HepG2 tox: -16%; TGFb inhibitor: -3%; DT40 TDP1 CPT: inconclusive

Results for NC(=O)c1ccsc1NC(=O)CSc1nncs1 ?
HT1080-NT tox: -10%; TDP1 cell noCPT: -7%; HT1080 IDH1KD tx: 3%; HepG2 tox: -30%; TGFb inhibitor: -4%; DT40 TDP1 CPT: -9%

What do the screens show for `CC1(C)C(OC(=O)CCC(=O)O)CC[C@]2(C)C1CC[C@@]1(C)C2C(=O)C=C2[C@@H]3C[C@@](C)(C(=O)O)CC[C@]3(C)CCC21C` (stereo partly drawn)?
TDP1 cell noCPT: 2%; DT40 TDP1 CPT: 13%

What do the screens show for `COc1ccc(N2CCN(C(=O)C3CCCN(S(=O)(=O)c4ccc5c(c4)oc(=O)n5C)C3)CC2)cc1` (stereo not drawn)?
HT1080-NT tox: 13%; TDP1 cell noCPT: 10µM*; HT1080 IDH1KD tx: -7%; HepG2 tox: 1%; TGFb inhibitor: 0%; DT40 TDP1 CPT: 12µM*

What do the screens show for `c1cncc(-c2ccc3ncnc(NC4CCNCC4)c3c2)c1`?
TDP1 cell noCPT: 20%; DT40 TDP1 CPT: 6%

Results for CCOc1ccc(CCNC(=O)CCc2nnc3ccc(N4CCOCC4)nn23)cc1 ?
HT1080-NT tox: 9%; TDP1 cell noCPT: -14%; HT1080 IDH1KD tx: 2%; HepG2 tox: 2%; TGFb inhibitor: 24%; DT40 TDP1 CPT: -24%

How did c1cncc(-c2cncnc2NC2CCNCC2)c1 do in these assays?
TDP1 cell noCPT: -12%; DT40 TDP1 CPT: 16µM*

How did CCCCNC(=O)CSc1nc2ccc(Nc3nc(N4CCOCC4)nc(N4CCOCC4)n3)cc2s1 do in these assays?
HT1080-NT tox: -14%; TDP1 cell noCPT: 9.2µM*; HT1080 IDH1KD tx: -28%; HepG2 tox: -44%; TGFb inhibitor: -26%; DT40 TDP1 CPT: 18µM*

Results for Cc1cn([C@H]2C[C@H](O)[C@@H](CCC(=O)NCCc3ccc4ccccc4c3)O2)c(=O)[nH]c1=O ?
HT1080-NT tox: 3%; TDP1 cell noCPT: -4%; HT1080 IDH1KD tx: 11%; HepG2 tox: 0%; TGFb inhibitor: 3%; DT40 TDP1 CPT: -9%

How did CC(C)(C)n1nc(Cc2cccc3ccccc23)c2c(N)ncnc21 do in these assays?
HepG2 tox: -19%; TGFb inhibitor: 14µM*

How did Cc1ccc(NC(=S)NCc2ccc3c(c2)OCO3)c(C)c1 do in these assays?
HT1080-NT tox: 0%; TDP1 cell noCPT: 21µM*; HT1080 IDH1KD tx: 7%; HepG2 tox: 0%; TGFb inhibitor: -5%; DT40 TDP1 CPT: inconclusive

How did Cc1ccc(-n2[nH]c(C)c(/C=N/NC(=O)c3ccc(O)cc3O)c2=O)cc1 do in these assays?
HT1080-NT tox: 2.1µM*; TDP1 cell noCPT: 5.2µM*; HT1080 IDH1KD tx: 10µM*; HepG2 tox: -51%; TGFb inhibitor: -9%; DT40 TDP1 CPT: 12µM*
